Hits are enriched below; roughly 3.8% of the tested compounds scored in any of these assays.
HSP90 refold inh: HSP90 refolding inhibition in rabbit reticulocyte lysate; luciferase refolding luminescence, 3 h; hit rate 0.91% among 290,000; inhibition, % at 5.6 µM;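 active means inhibition above the screen-wide mean plus 3 SD, computed separately per campaign, cut at about 16% in these data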;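 further: 0% = DMSO wells and 100% = 60 µM geldanamycin wells; inhibitors lower the luminescence because luciferase stays unfolded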
Hsp70 act: Hsp70 transcriptional activation, primary screen. HeLa Hsp70 promoter luciferase reporter, luminescence; scaled: vehicle 0, proteasome-inhibitor control 100%. activation, % at 10 µM. hit rate 0.04% among 200,000;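 active means activation above the mean across all tested compounds plus 3 SD, cutoff set per campaign, cut at about 5.5% in these data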;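 further: 100% = MG132 at 30 µM as the positive control and 0% = DMSO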
HSF-1 act: increases HSF-1 driven luciferase reporter signal | AID 504408 | activation, % at 9 µM | NIH3T3-HGL HSF-1 luciferase reporter, MG132, 8 h; 100% = twice DMSO control signal | hit rate 1.7% among 300,000;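 active means mean replicate activation of at least 50% with a set share of replicates each reaching 50%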;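 further: 0% = median of the neutral control wells and 100% = twice that signal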
HSF1 inh: HSF1 inhibition; NIH3T3-HGL HSE-luciferase, MG132-induced, luminescence 8 h; active compounds read low; activity change, negative = inhibition, % at 7.5 µM (by protocol); hit rate 0.77% among 300,000; AID 2098;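 active means more than half of replicate wells show activity change below -50%, luminescence cut by over half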;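 further: luciferase reports HSF-1 transcriptional activity via heat shock element; 0% = median of DMSO wells and -100% = zero luminescence signal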
NALP1 yeast inh: inhibitors of NALP1 inflammasome in yeast. hit rate 0.61% among 280,000. inhibition, % at 10 µM. S. cerevisiae NALP1/ASC/caspase-1 growth, X-gal OD620, 72 h; in the data active means inhibition mostly above about 24%, no sharp cut-off; inactive means mostly below about 32%
pCIP destab: compounds decreasing mouse p/CIP protein stability; decrease of EGFP signal, % at 10 µM; F442A p/CIP-EGFP cells, EGFP fluorescence, 16 h; hit rate 0.01% among 290,000; AID 1984;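 active means EGFP signal decrease of at least 30% at 10 µM or well 3 SD below plate mean, unless failing retest; inactive means the rest, including hits failing retest or dose response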
* hit, by the source's call; . = no result shown.

SMILES | HSP90 refold inh | Hsp70 act | HSF-1 act | HSF1 inh | NALP1 yeast inh | pCIP destab
O=C(O)COc1ccccc1/C=C1\C(=O)Nc2ccc(Br)cc21 | -1 | . | 14 | -8 | 9 | -4
C/C(=N\NC(=O)C1CC1)c1ccccc1O | -5 | 0 | 0 | 1 | -6 | -16
Cc1nnsc1S(=O)c1ccc(Cl)c(Cl)c1 (configuration not stated) | -2 | . | -85 | -81* | 4 | -8
CCOC(=O)Nc1ccc2c(c1)N(C(=O)CCN1CCOCC1)c1ccccc1S2=O (configuration not stated) | 0 | 0 | 80* | 51 | -21 | 2
CC(=O)Oc1c(C(C)C)cc(N(C(C)=O)c2ccccc2)cc1C(C)C | . | . | 11 | 2 | . | .
COc1ccc(N=C2C(=Nc3ccc(OC)cc3)N(c3ccc(N(C)C)cc3)C(=S)N2c2ccc(OC)cc2)cc1 | -4 | 0 | 63* | 29 | 6 | 1
O=c1[nH]c(C2CCN(S(=O)(=O)c3cccc(Cl)c3)CC2)nc2c1nnn2Cc1ccccc1 | 6 | . | 41 | 7 | 9 | -10
CC(C)(C)c1ccc2c(c1)OC(C(=O)N/N=C\c1ccc[nH]1)CO2 (configuration not stated) | 4 | . | -75 | -73* | -25 | -9
COc1ccc(C2=NCCn3c2c2ccc(C(F)(F)F)cc2[n+]3[O-])cc1 | . | . | -13 | 1 | . | .
Cc1ccc(C(=O)Nc2ncc(Cc3ccc(F)cc3)s2)o1 | 4 | 0 | 68* | 29 | 11 | -11
CCOc1cc2c(cc1OCC)C(c1ccc(F)cc1)NCC2 (configuration not stated) | . | . | 3 | -2 | . | .
Cc1cc(C(=O)C(C)OC(=O)c2ccc(NC(=O)CC#N)cc2)c(C)n1-c1ccccc1 (configuration not stated) | . | . | -30 | -23 | . | .
CCN(CC(=O)NCc1cccs1)c1ccc(S(=O)(=O)N2CCN(C)CC2)cn1 | 0 | . | -4 | 2 | 39* | -2
Cc1cc2oc(=O)cc(CN3CCCCC3C)c2cc1Cl (configuration not stated) | -3 | . | -6 | -7 | 4 | -6
O=C(CCc1nnc(Cc2cccc(C(F)(F)F)c2)o1)NCCc1ccccc1F | 1 | . | 30 | 27 | 14 | -6
CC1=C(C(=O)OCc2ccc3c(c2)OCO3)C(c2ccc(F)cc2)NC(=O)N1 (configuration not stated) | 1 | 0 | -63 | -54* | 1 | -3
O=[N+]([O-])c1ccc(S(=O)(=O)N2CCN(c3ccc(N4CCOCC4)nn3)CC2)cc1 | . | . | -16 | -3 | . | .
CCCS/C(N)=N/N=C/c1cc(C)ccc1O | 0 | 0 | 60* | 32 | -2 | -4
COc1ccccc1-c1cc(C(F)(F)F)nc(S(=O)(=O)CCCC(=O)NCc2ccc(F)cc2)n1 | 2 | 0 | -80 | -80* | 14 | -7
O=C(NCc1ncc(C(F)(F)F)cc1Cl)Nc1ccccc1 | 0 | . | 12 | 1 | -2 | -1
COc1cccc(CN(C)C(=S)Nc2cccc(C)c2)c1 | -4 | 0 | -8 | 1 | -8 | 5
CCn1cc(C(=O)NN)c(=O)c2cc(F)c(NC3CCCCC3)cc21 | 1 | . | 66* | 19 | -8 | -5
Cc1ccc(NC(=O)c2ccc(OC(=O)COc3ccc(Cl)cc3C)cc2)cc1 | 1 | 0 | 59* | 31 | 24 | -1
O=C(NN=C1CCCCCCCCCCC1)c1ccccc1F | 4 | 0 | -60 | -55* | 25 | -4
CC[C@H](C)/C=C(C)/C=C/C(=O)Cc1cc(O)c(C)c(O)c1C=O | . | . | 78* | 44 | 0 | -8
SMILES | HSP90 refold inh | Hsp70 act | HSF-1 act | HSF1 inh | NALP1 yeast inh | pCIP destab
Nc1ccc(S(=O)(=O)N2CCC(Cc3ccccc3)CC2)cc1 | 8 | . | -64 | -55* | -8 | -9
COc1cccc(C(=O)Nc2ccc(C3CC3(Cl)Cl)cc2)c1 (configuration not stated) | -2 | 1 | 103* | 61 | 1 | -6
COc1ccc(OCCN2C(=O)c3cccc(N)c3C2=O)cc1 | -3 | . | 59* | 39 | 23 | 11
N#CC1=C(N)Oc2cc(N)ccc2C1c1ccccc1Cl (configuration not stated) | 0 | . | -71 | -61* | 8 | 8
O=[N+]([O-])c1ccc(CSc2nc3ccccc3[nH]2)cc1 | 2 | 0 | 121* | 67 | 30 | 7
CCOC(=O)c1cccc(-c2ccc(C=O)o2)c1 | -1 | 0 | 19 | 8 | 5 | -9
CN(C)c1ccc(C2N(c3ccc(F)cc3)C(=O)C3CCCN32)cc1 (configuration not stated) | -3 | 0 | -4 | 0 | -3 | -8
Cc1cc(NC(=O)CCC(=O)N(Cc2cccs2)C(C)(C)C(=O)NC2CCCCC2)no1 | 1 | . | 1 | 8 | 6 | -4
COc1ccc(NC(=O)c2cccc(S(=O)(=O)NCc3ccco3)c2)c(OC)c1 | . | . | -11 | -5 | . | .
O=C(CSC(=S)N1CCOCC1)Nc1nc(-c2ccccc2)c(-c2ccccc2)o1 | 2 | 0 | -64 | -61* | 4 | -1
CC(=O)Nc1ccc(S(=O)(=O)Nc2ccc(C(=O)NCC(=O)O)cc2)cc1 | 1 | . | 6 | -10 | -14 | -16
O=C(Nc1ccc(F)cc1)c1cccnn1 | -3 | . | -14 | -6 | 5 | -3
CN(Cc1ccccc1)C(=O)C(C(=O)c1ccc(F)cc1)n1cc(Cl)ccc1=O (configuration not stated) | 1 | 0 | 19 | 13 | 9 | 13
CCN(CC)CCCn1c(=S)[nH]c2ncccc2c1=O | 2 | 0 | 62* | 16 | 2 | -9
CCN(CC)CCNS(=O)(=O)c1ccc(C(=O)NN)cc1 | 0 | 0 | -11 | -10 | -12 | -20
O=S(=O)(NCC1CCCO1)c1ccc(S(=O)(=O)N(Cc2ccc(F)cc2)C2CCCCC2)cc1 (configuration not stated) | 4 | 0 | 13 | 7 | . | .
O=C(CNC(=O)c1ccco1)N=Nc1c(O)[nH]c2ccc(Br)cc12 | -1 | . | 10 | -4 | 15 | -3
CC(C)(O)C#Cc1ccc(C(=O)Nc2ccc3c(c2)OCO3)s1 | -4 | . | 60* | 41 | 19 | -6
CCC(=O)N1CCN(c2ccc(NC(=O)c3ccc([N+](=O)[O-])o3)cc2)CC1 | 5 | 1 | -80 | -76* | -5 | -15
O=C(NC(=S)Nc1ccc2c(c1)OCO2)c1ccccc1 | -1 | 0 | 57* | 26 | 1 | -7

Screens from PubChem BioAssay.
